Measurements as given in PubChem BioAssay (NCI).
Compounds without any hit were thinned out: in the full panel of roughly 79,000, 15% have a hit. Activity calls are given as the source filed them. Rule as the data show it: active = growth inhibition above about 70%; inactive = the rest.

Columns and labels:
[1] = NCI Yeast Anticancer Drug Screen. Data for the rad50 strain (AID 155);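 also: 0% = growth of vehicle-only cultures of the same strain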; conditions: S. cerevisiae rad50 strain growth inhibition; at 50.0 µM; hits give high values
Outline: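 Relative growth inhibition (compound vs vehicle) was measured in yeast with a defined repair-gene alteration.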

[2] = NCI Yeast Anticancer Drug Screen. Data for the mec2-1 strain (AID 157); conditions: S. cerevisiae mec2-1 strain, at 50.0 µM, hits give high values
Outline: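 Vehicle-treated cultures served as reference for growth inhibition of compound-exposed mec2-1 yeast.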

[3] = NCI Yeast Anticancer Drug Screen. Data for the sgs1 mgt1 strain (AID 161);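 also: 0% = growth of cultures given vehicle only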; conditions: S. cerevisiae sgs1 mgt1 strain, at 50.0 µM, hits give high values
Outline: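 Inhibition of yeast growth, normalised to vehicle-treated controls, is reported for a strain bearing genetic alterations in DNA damage repair.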

[4] = NCI Yeast Anticancer Drug Screen. Data for the cln2 rad14 strain (AID 165);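 also: 0% = growth equal to vehicle treated cultures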; conditions: S. cerevisiae cln2 rad14 strain, at 50.0 µM, hits give high values
Outline: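 Each compound was tested on cln2 rad14 yeast. Inhibition of growth was calculated against vehicle-exposed controls.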

[5] = NCI Yeast Anticancer Drug Screen. Data for the bub3 strain (AID 167); conditions: S. cerevisiae bub3 mutant strain, at 50.0 µM, hits give high values
Outline: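 Screening used yeast with an engineered genetic alteration affecting cell cycle control. Compound-exposed cultures were compared with vehicle cultures, and reduced growth was taken as inhibition.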

[6] = NCI Yeast Anticancer Drug Screen. Data for the mlh1 rad18 strain (AID 175); conditions: S. cerevisiae mlh1 rad18 strain growth inhibition; at 50.0 µM; hits give high values
Outline: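 Vehicle-treated cultures served as the reference for growth inhibition in a yeast strain carrying DNA damage repair alterations exposed to each compound.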

Measured: growth inhibition

CCc1cccc(C)c1NC(=O)C(=O)CC(=O)c1ccc(Cl)cc1Cl
inactive: [1] 26.9% | [2] 14.8% | [3] 7.65% | [4] -35.4% | [5] 2.15% | [6] 27.2%

CN(C)c1ccc(/C=N/NC(=O)c2ccccc2NC(=O)C2CC2)cc1
inactive: [1] -11.4% | [2] 1.4% | [3] 27% | [4] -18.8% | [5] 24.8% | [6] 26.6%

O=C1NC(=S)S/C1=C/c1cn(-c2ccccc2)nn1
inactive: [1] 17.4% | [2] 3.15% | [3] -5.05% | [4] -18.2% | [5] 1.75% | [6] 10.6%

Brc1cc2c(cc1C1SCCS1)OCO2
inactive: [1] 49.5% | [2] 20.4% | [3] 58.5% | [4] 18.6% | [5] 28.3% | [6] 34.6%

O=C(Nc1ccccc1)C(c1ccccc1)N(Nc1ccccc1Cl)c1ccccc1Cl (stereo not given)
inactive: [1] 28.8% | [2] 10.8% | [3] 17.1% | [4] 7.05% | [5] -5% | [6] 25%

CC(=O)OC1C(NC(=O)OCc2ccccc2)CC(NC(=O)OCc2ccccc2)C(O)C1O (stereo not given)
inactive: [1] 34.4% | [2] -12.5% | [3] 5.4% | [4] -10.1% | [5] -1.9% | [6] 4.9%

CCCCC(CC)COB(OCC(CC)CCCC)OCC(CC)CCCC (stereo not given)
inactive: [1] -41% | [2] -38.3% | [3] -22.1% | [4] -0.8% | [5] -23.2% | [6] -24.3%

Cc1c(Cl)ccc2c1NC(=O)C2(O)CC(=O)c1ccccc1 (stereo not given)
inactive: [1] 10.1% | [2] -3.95% | [3] 35.9% | [4] 7.15% | [5] -18.8% | [6] 30.3%

COc1ccc(C2(O)c3ccccc3C(=O)c3ccc(OC)cc32)cc1 (stereo not given)
inactive: [1] -3.15% | [2] -10.6% | [3] 4.15% | [4] 14.8% | [5] -11.1% | [6] -10.5%

COc1ccc2c(ccc[n+]2CC(=O)c2ccc(Cl)cc2)c1
inactive: [1] -35.9% | [2] -8.35% | [3] -17.2% | [4] 28.4% | [5] -0.5% | [6] -3.7%

COC(=O)NCC(OC(=O)c1cc2c(cc1I)OCO2)C1=CCCCC1 (stereo not given)
inactive: [1] 54.5% | [2] 30.1% | [3] 37.6% | [4] 29.2% | [5] 48.8% | [6] 28.8%

Cc1ccc(O)cc1C(=O)O
inactive: [1] -32% | [2] -14.7% | [3] -0.95% | [4] 8.05% | [5] -3.75% | [6] 5.4%

Cn1c(=O)c2c(nc(/N=C/c3ccncc3)n2C)n(C)c1=O
inactive: [1] -3.35% | [2] -5.95% | [3] -5.9% | [4] -75.7% | [5] -16.8% | [6] -2.85%

N=c1ccc2ccccc2n1O
inactive: [1] 10.6% | [2] -3.85% | [3] -4.2% | [4] -49.1% | [5] 7.2% | [6] -7.9%

CCOC(=O)/C(=C\c1cc(C)c(OC(C)=O)c(OC)c1)NC(=O)c1ccccc1
inactive: [1] -17.1% | [2] -15.2% | [3] -11.1% | [4] 0.1% | [5] -3.45% | [6] -4.25%

CCCNC(=O)Nc1ccc(Nc2ccccc2)cc1
inactive: [1] 5.9% | [2] 2.5% | [3] -0.5% | [4] 4.4% | [5] 18.2% | [6] 2%

COc1ccc(O)c(C(=O)O)c1
inactive: [1] -20.2% | [2] -12.3% | [3] -7.55% | [4] 12.6% | [5] -3.35% | [6] 2.15%

CC12CC(=O)OC(C1)C(=O)c1ccccc12 (stereo not given)
inactive: [1] 8.9% | [2] 16.1% | [3] 2.85% | [4] 4.45% | [5] 1.7% | [6] -3.15%

COc1ccc2cc(NC(=O)N/N=C\c3ccc(Cl)cc3)ccc2c1
inactive: [1] 33.2% | [2] 8.9% | [3] 26.9% | [4] 4.4% | [5] 27% | [6] 30.4%

Cn1c2ccccc2c(=O)c2cc(NC(=O)CCCCCCCC(=O)Nc3ccc4c(c3)c(=O)c3ccccc3n4C)ccc21
inactive: [1] -10.7% | [2] -12.8% | [3] -10.7% | [4] -12.6% | [5] -27.2% | [6] -1.45%

O=C(NCCc1c[nH]c2ccccc12)C1CC1
inactive: [1] -40% | [2] 16.6% | [3] -14.8% | [4] -32.2% | [5] 7.05% | [6] -25.9%

Nc1c(F)c(F)c(C(=O)O)c(F)c1F
inactive: [1] -16.1% | [2] -20.6% | [3] -10.4% | [4] -3.9% | [5] -4.8% | [6] -29.4%

O=C(CCCn1ccnc1[N+](=O)[O-])NCCn1ccnc1[N+](=O)[O-]
inactive: [1] 5.95% | [2] 9.35% | [3] -9.9% | [4] 17.4% | [5] -11.8% | [6] -12.3%

Oc1[nH]c2ccccc2c1N=Nc1nc(-c2ccc(Br)cc2)cs1
inactive: [1] -24.9% | [2] -24.8% | [3] -17.4% | [4] -10.2% | [5] 12% | [6] 5.5%

NC(=O)N/N=C(\CC1OC(=O)c2ccccc21)c1ccc([N+](=O)[O-])cc1 (stereo not given)
inactive: [1] 5.4% | [2] 3.85% | [3] -17.6% | [4] 3.85% | [5] -23.9% | [6] 0%

O=C(Nc1ccc(Cl)cc1[N+](=O)[O-])Oc1ccc(C(=O)OCc2ccccc2)cc1
inactive: [4] 48.5%
active: [1] 76.3% | [2] 75.1% | [3] 71.5% | [5] 84.2% | [6] 78.1%

CN(C)CC1CCc2ccccc2C1=O (stereo not given)
inactive: [1] -16.1% | [2] -37.2% | [3] -46.8% | [4] -2.05% | [5] -52.1% | [6] -48.1%

COC(c1ccccc1)c1ccccc1
inactive: [1] -21.1% | [2] 4.9% | [3] 29.5% | [4] -16.4% | [5] 1.75% | [6] -8%

O=c1c2ccccc2nc(-c2ccccc2Cl)n1/N=C/c1ccc(Cl)cc1Cl
inactive: [1] -1.1% | [2] 5.3% | [3] 2.1% | [4] -3.75% | [5] -3.5% | [6] 6.1%

CCCCCCCCCCCCCCCCNc1nc(=S)cc(C)[nH]1
inactive: [1] -10.2% | [2] -27.6% | [3] -5.05% | [4] -14.6% | [5] -25% | [6] -10.9%

CN(Cc1ccc(Cl)cc1)C(=O)Nc1ccccc1Cl
inactive: [1] 6.7% | [2] 14.7% | [3] 43.3% | [4] 7.35% | [5] 40.2% | [6] 9.95%

CCn1c(O)c(C=Nc2ccccc2)s/c1=N/Nc1nc(C)c(C(C)=O)s1
inactive: [1] 24.6% | [2] 5.25% | [3] 17.2% | [4] 16.1% | [5] 42.9% | [6] 21.2%

CC1Cc2ccccc2C2=C3CC=CCC3C3C(=O)OC(=O)C3C21 (stereo not given)
inactive: [1] 11.4% | [2] 8.05% | [3] 0.5% | [4] 2.3% | [5] 6.05% | [6] 7.65%

COc1ccc(CCC(O)c2ccccc2)cc1 (stereo not given)
inactive: [1] 25.7% | [2] 20.4% | [3] 3.65% | [4] 16.1% | [5] 19.3% | [6] 16.1%

O=C(NCCNCCCNC(=O)c1cc(-c2ccccc2)nc2ccccc12)c1cccc(OCc2ccccc2)c1OCc1ccccc1
active: [1] 86.3% | [2] 90.9% | [3] 90.3% | [4] 87.5% | [5] 89.2% | [6] 85.8%

O=C(CSSCC(=O)Nc1ccc(Br)cc1)Nc1ccc(Br)cc1
inactive: [1] 28.8% | [2] 2.45% | [3] -11.5% | [4] 18.6% | [5] -6.4% | [6] 26.4%

O=C(NNC1=NCCCN1)c1ccco1
inactive: [1] 2.1% | [2] -0.75% | [3] 9.25% | [4] -22.2% | [5] 7.5% | [6] -3.85%

Nc1cc(C(=O)c2ccccc2C(=O)O)ccc1Cl
inactive: [1] -34.3% | [2] -46.7% | [3] -8.3% | [4] 6.65% | [5] -28.8% | [6] -15.9%

O=S(=O)(NCC(Cl)CCl)c1ccccc1 (stereo not given)
inactive: [1] 0.7% | [2] -2.8% | [3] -12.7% | [4] 3.85% | [5] 3.55% | [6] 5%

Cc1ccc([Se](=C(C(=O)c2ccccc2)C(=O)c2ccccc2)c2ccc(C)cc2)cc1
active: [1] 82.4%
inactive: [2] 11.7% | [3] 35.7% | [4] 9.85% | [5] 4.95% | [6] 54.6%
